The OligoGym collection

molecular target: VN1R2; experiment: pooled miR-30 sensor sort-seq; sequence = guide strand; conditions: shRNA

Compared with TTTACTTTCATCTCTGCCCACC, TTTTACTTTCATCTCTGCCCAC is higher in sensor-assay potency score (higher = more potent): -1.01 for the first, -0.563 for the second.

Going from TAGTGCAGCAGTGTTCACTAGC to TTAGATAGGATAACCAAGGAGT, the sensor-assay potency score (higher = more potent) falls from -0.0087 to -0.311.

molecular target: VNN1; experiment: as above; conditions: shRNA

Going from TTAAATGACAGCAGAGATCTTT to TTGACACCTGAAATTCTCCAGG, the sensor-assay potency score (higher = more potent) falls from 0.464 to -0.925.

First: TTTCACTCAGCAACACCTCAGG
Second: TTTGCCACAACATAGATAGAGT
The sensor-assay potency score (higher = more potent) of the first is higher: -0.729 for the first, -0.809 for the second.

First: TTATTATTCTTGCTTGTGCTGT
Second: TATCATAATGAAATGCTCTTGA
The sensor-assay potency score (higher = more potent) of the first is lower: -0.405 for the first, 0.667 for the second.

Compared with TTAGCATTATTATTCTTGCTTG, TTCTCAGACATTTTGTAGCTTA is higher in sensor-assay potency score (higher = more potent): -0.677 for the first, 0.132 for the second.

First: TTACTGTTAAGACAGGTCCGGA
Second: TAGAGGATAATATTAACCCGGA
The sensor-assay potency score (higher = more potent) of the first is lower: -1.14 for the first, -0.217 for the second.

Going from TTTCAAACCTGGTAGAAGCTGT to TATGGGTAGAGAGAGTCCCTGT, the sensor-assay potency score (higher = more potent) falls from 0.475 to -0.516.

molecular target: VNN2; experiment: as above; conditions: shRNA

First: TTGCACTTCAGCATTGTGCAGA
Second: TAATAATATGAATATTAGCAGG
The sensor-assay potency score (higher = more potent) of the first is higher: -0.233 for the first, -1.34 for the second.

Compared with TATACTACTGAAATAGCCCTTC, TCTTCTTTTTGTAACATTCTGT is lower in sensor-assay potency score (higher = more potent): 0.854 for the first, -0.103 for the second.

First: TTAGCAGGTAAGTTATTGCTGA
Second: TAAGTTATTGCTGAATTGCTGG
The sensor-assay potency score (higher = more potent) of the first is lower: -0.154 for the first, 0.0796 for the second.

Going from TTAAATGACAGCAAAGCTCCTT to TTTCAAATCTTGTAGAAGCAGT, the sensor-assay potency score (higher = more potent) falls from 0.199 to -0.249.

Going from TATTGTATTGAAAGTAGCCATT to TTTCGGTAAGTAGCACTTCAGG, the sensor-assay potency score (higher = more potent) rises from -1.45 to -1.26.

First: TTCTTTTTGTAACATTCTGTAG
Second: TAAATGACAGCAAAGCTCCTTT
The sensor-assay potency score (higher = more potent) of the first is lower: -1.08 for the first, 0.246 for the second.

molecular target: VWA2; experiment: as above; conditions: shRNA

Compared with AAAACCATCCTCTTGATTCTTG, TTTGAAAACCATCCTCTTGATT is lower in sensor-assay potency score (higher = more potent): -0.0709 for the first, -0.884 for the second.

Compared with TTGAAAATGAATCCAAGGGGAA, TTTGCTTACATGGACTTCCTGG is higher in sensor-assay potency score (higher = more potent): -0.607 for the first, 0.502 for the second.

Going from TTGCTTACATGGACTTCCTGGA to TAACAGAAACATGATGTCCACT, the sensor-assay potency score (higher = more potent) falls from -0.0634 to -1.06.

Going from TAGCCGTCCAGTCCTTCTGGAA to TAGACCATCACATGCTTTGGGC, the sensor-assay potency score (higher = more potent) rises from -1.51 to -0.664.

Going from TCTCACAAAGCTCTGCATCTGA to TTTGTCATAGATGTGCAGCAGG, the sensor-assay potency score (higher = more potent) falls from 0.327 to -0.376.

Compared with TTTGGTTGAACAGATCCTGAGG, TTTCTTTGCTTACATGGACTTC is lower in sensor-assay potency score (higher = more potent): -0.36 for the first, -1.06 for the second.
